Measurements from article PMC5540273 (PLoS ONE, 2017).

Each compound was assayed on BMPR1B. Details: concentration: 1 μM,replicates: in singlicate; n = 1.
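Also: KINOMEscan kinase panel screen.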

Which “%Inh” value does the source give for `CS(=O)c1ccc(-c2coc3ccc(-c4n[nH]c(=O)o4)cc23)cc1` (stereo not shown) here?
Its value is 32%.

`O=C(Nc1cccc(Oc2ccc3nccn3n2)c1)Nc1cccc(C(F)(F)F)c1` was tested. Which “%Inh” value did it give?
Its value is 0%.

With `CCNCC(Cc1ccccc1)NC(=O)c1cc(Br)c(-c2ccnc3[nH]ccc23)s1.Cl.Cl` (stereo not shown) [GSK1383280] as the compound, how does the “%Inh” value read?
The value was 0%.

Which “%Inh” value does the source give for `COC(=O)Nc1nc2cc(Oc3ccc(NC(=O)Nc4cc(C(F)(F)F)ccc4Cl)cc3)ccc2[nH]1.Cl` [GW697465] here?
The value was 0%.

`COc1cc2nccc(Nc3ccc(Oc4ccccc4)cc3)c2cc1OC.Cl` [GI261656] was tested. Which “%Inh” value did it give?
Its value is 0%.

For `Cc1ccc2c(-c3ccnc(Nc4ccc(C(F)(F)F)cc4)n3)cnn2n1` [GW819776], which “%Inh” value is on record?
The value was 0%.

With `O=C(Nc1ccccc1)c1cccc(Oc2ccc3nccn3n2)c1` as the compound, how does the “%Inh” value read?
Its value is 14%.

`C[C@@H](Oc1cc(-n2cnc3cc(-c4ccncc4)ccc32)sc1C(N)=O)c1ccccc1Cl` [GSK479719] was tested. Which “%Inh” value did it give?
Its value is 0%.

How did the “%Inh” value turn out when `CS(=O)(=O)Nc1ccc(-c2ccnc3[nH]ccc23)cc1` [GSK993273] was run?
Its value is 3%.

`NC(=O)c1ccc(-c2cc3ncnc(SCC(=O)O)c3s2)cc1` was tested. Which “%Inh” value did it give?
Its value is 1%.

With `CN(c1ccc2c(c1)nc(NCc1ccc(F)cc1)n2C)c1ccnc(Nc2ccc(CS(C)(=O)=O)cc2)n1.Cl` [GW813244] as the compound, how does the “%Inh” value read?
The value was 0%.

`Cn1ccc2ncnc(Oc3ccc(NC(=O)Nc4cccc(C(F)(F)F)c4)c(F)c3)c21` was tested. Which “%Inh” value did it give?
Its value is 0%.

Which “%Inh” value does the source give for `CCOC(=O)N1CCC(n2cnc(-c3ccc(F)cc3)c2-c2ccnc(N)n2)CC1` [SB-219952] here?
Its value is 0%.

With `Cc1cccc2c(-c3ccncc3)c(-c3ccc(F)cc3)nn12.Cl` [GW461487] as the compound, how does the “%Inh” value read?
Its value is 0%.

For `N#Cc1cccc(C(=O)NC2CCN(c3ccnc(Nc4ccc(F)cc4)n3)C2)c1` (stereo not shown) [GSK1379708], which “%Inh” value is on record?
The value was 0%.

How did the “%Inh” value turn out when `Cc1n[nH]c2cc(Nc3ccnc(Nc4cccc(CN5CCOCC5)c4)n3)ccc12` [GW682569] was run?
The value was 87%.

With `Cn1cc(-c2cccc3c(N)c(C(N)=O)nnc23)cn1` as the compound, how does the “%Inh” value read?
The value was 21%.

For `Nc1nccc(-c2ccc3c(N)n[nH]c3c2)n1` [GSK1034945], which “%Inh” value is on record?
The value was 87%.

Which “%Inh” value does the source give for `C[C@@H]1CNc2c(sc3ccc4nc(-c5ccc(O)cc5)ccc4c23)C(=O)N1` here?
Its value is 0%.

With `COc1cccc(C2=C(Nc3cccc(Cl)c3)C(=O)NC2=O)c1` [SB-341556] as the compound, how does the “%Inh” value read?
The value was 0%.

Which “%Inh” value does the source give for `CCn1c(-c2nonc2N)nc2cncc(Br)c21` [SB-738004] here?
Its value is 17%.

`COc1cc2c(Nc3ccc(NC(=O)c4ccccc4)cc3)ncnc2cc1OCCCN1CCOCC1` [GSK301329] was tested. Which “%Inh” value did it give?
Its value is 0%.

How did the “%Inh” value turn out when `O=C1NCCc2[nH]c(-c3ccncc3)cc21` was run?
The value was 92.9%.

Which “%Inh” value does the source give for `Cc1ccc(Nc2ccnc(Nc3ccc4c(c3)CS(=O)(=O)C4)n2)cc1O.Cl` [GW579362] here?
Its value is 99.8%.

For `O=C(Nc1n[nH]c2cc(-c3ccco3)ccc12)C1CC1` [SB-737447], which “%Inh” value is on record?
The value was 14%.

With `CN(c1cccc(CNc2nc(Nc3ccc4c(c3)CC(=O)N4)ncc2C(F)(F)F)c1)S(C)(=O)=O` as the compound, how does the “%Inh” value read?
The value was 0%.

With `Cc1ccc(C(=O)Nc2ccc(Oc3ccc4nc(NC(=O)C5CC5)cn4c3)c(F)c2)c(=O)n1-c1ccccc1` as the compound, how does the “%Inh” value read?
The value was 0%.

Which “%Inh” value does the source give for `COC(=O)c1cccc(NC(=O)NC2CCN(c3ccnc(NCc4ccc(F)cc4)n3)CC2)c1` [GSK1379860] here?
Its value is 0%.

Which “%Inh” value does the source give for `Cl.c1ccc(Oc2ccc(Nc3ccnc4cc(-c5ccc(CN6CCNCC6)o5)ccc34)cc2)nc1` [GW567142] here?
The value was 0%.

Which “%Inh” value does the source give for `O=C(NCC1CC1)c1ccc(-c2cc(C(=O)NC3CC3)ccc2F)cc1` [GW810445] here?
Its value is 0%.

Which “%Inh” value does the source give for `C[C@@H](Oc1cc(-n2cnc3cc(-c4cnn(C)c4)ccc32)sc1C(N)=O)c1ccccc1Cl` [GSK580432] here?
The value was 0%.

Which “%Inh” value does the source give for `CC(C)c1nc(-c2cccc(NS(=O)(=O)c3ccccc3)c2)c(-c2ccnc(Nc3ccc4c(c3)CN(C)CC4)n2)s1` [GSK1649598] here?
The value was 99.9%.

With `C[C@@H](Oc1cc(-n2cnc3ccc(-c4ccncc4)cc32)sc1C(N)=O)c1ccccc1Cl` [GSK483724] as the compound, how does the “%Inh” value read?
The value was 0%.

`CCn1c(-c2nonc2N)nc2cncc(CNC3CCNCC3)c21.Cl` [SB-747651] was tested. Which “%Inh” value did it give?
The value was 0%.

How did the “%Inh” value turn out when `CC(C)S(=O)(=O)N1CCN(Cc2ccc3c(c2)nc(NC(=O)c2ccsc2)n3C[C@H](O)c2ccccc2)CC1` [GW635815] was run?
The value was 0%.

How did the “%Inh” value turn out when `COc1cc(Nc2nccc(N3CCC(NC(=O)c4cccc(C#N)c4)C3)n2)cc(OC)c1OC` (stereo not shown) [GSK1379751] was run?
Its value is 2%.

`Cc1ccc(CC(=O)N2CCc3cc(-c4cn(C)c5ncnc(N)c45)ccc32)cc1` [GSK2634758] was tested. Which “%Inh” value did it give?
Its value is 0%.
